Source: PubChem (National Center for Advancing Translational Sciences (NCATS))
Hits are enriched below; roughly 21% of the tested compounds scored in any of these assays.
ClpP mod – qHTS Assay for Activators of ClpP; ATP-dependent Clp protease proteolytic subunit (Bacillus subtilis (strain 168)), P80244; purified B. subtilis ClpP, FRET peptide cleavage, 20 min; Potency, µM (doses to about 57.5 µM); 1.9% of 340,000 active; active = well fitted falling curve with a large enough effect; inconclusive = small, poorly fitted or top-dose-only effect; inactive = no such curve, though single readings can be large or run the other way; also: the source files actives as falling curves though it sought activators and does not explain the sign; nearly all actives have a fitted effect of over 65% in size
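ClpP 10 microg/mL final, pH 8 Tris/KCl buffer with BSA, glycerol, Tween-20; compound pinned in; FRET-FV substrate; RT 20 min; Ex320/Em430; ΔFRET vs ADEP 5.8 microM, DMSO, no enzyme.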
DRD3 antagonist – D3 dopamine receptor (human) antagonism; P35462; D3R cells, DiscoveRx beta-arrestin luminescence, antagonist mode; hits give low values; max response, negative = inhibition, %; 2.5% of 360,000 active; AID 652054; in the data active = max response below about -50%; inconclusive = no clear call, values can overlap the other calls
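Cells plated overnight at 1500 cells/well, then exposed to library compounds with dopamine controls for 90 minutes at 37 degrees C. DiscoveRx reagent added for 30–60 minutes at room temperature; luminescence read, quantitative HTS format.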
IL-1B inflam inh – blocks inflammasome-driven IL-1 beta release. THP-1 LPS/ATP IL-1B secretion, AlphaLISA, 16 h; hits give low values. activity change, % at 57.5 µM. 4.7% of 360,000 active. AID 743279; in the data active = activity change below about -50%; inconclusive = mostly about -30% to -49%
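THP-1 cells pretreated 1 hr with compounds (up to 57.5 uM final), then stimulated with LPS (250 ng/mL final) plus ATP (1.25 mM final); secreted IL-1B measured by AlphaLISA after 16 hr, decreased signal indicating inhibition.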
DRD3 agonist – activates the human D3 dopamine receptor; D3R DiscoveRx beta-arrestin cells, luminescence, 90 min; max activation, %; 0.58% of 410,000 active; in the data active = max activation above about 30%
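Cells at 1500/well, incubated overnight, then treated with pinned compounds (dopamine as control) for 90 min at 37 degrees C. DiscoveRx reagent added for 30 - 60 minutes at room temperature; luminescence read.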
DT40 TDP1 no CPT – qHTS for Inhibitors of human tyrosyl-DNA phosphodiesterase 1 (TDP1): qHTS in cells in absence of CPT | DT40 Tdp1-/- hTDP1 cells, no CPT, ATP luminescence, 48 h | Potency, µM (titrated, usually from 46.2 µM), most hits filed as inhibitors | 15% of 420,000 active; also: nearly all actives have a fitted effect of over 55% in size
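Compound effects on proliferation are scored in DT40 Tdp1-/-;hTDP1 cells in the absence of CPT. ATP levels (CellTiter-Glo luminescence) are recorded after a ≥48 hr, 37 °C incubation.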
DT40 TDP1 CPT – growth inhibition of DT40 Tdp1-/-;hTDP1 cells with camptothecin (screen for TDP1 inhibitors); chicken DT40 Tdp1-/-;hTDP1 cells + 20 nM CPT, ATP luminescence, 48 h; Potency, µM (series often up to 46.2 µM), most hits filed as inhibitors; 12% of 420,000 active; AID 686979; also: nearly all actives have a fitted effect of over 55% in size
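Chicken DT40 Tdp1-/- cells complemented with human TDP1, 400 cells/well, exposed to compounds plus 20 nM camptothecin for at least 48 h at 37 C; viability read as ATP content by CellTiter-Glo luminescence.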
A number is an active result; . = inactive; ? = inconclusive; / = no result given; [ ] = remark or other dose. Unless noted, calls follow the shape of the dose curve; as a rule, active = well fitted inhibition curve with a large enough effect; inconclusive = small, poorly fitted or top-dose-only effect; inactive = flat fitted curve, though single readings scatter.

SMILES | ClpP mod | DRD3 antagonist | IL-1B inflam inh | DRD3 agonist | DT40 TDP1 no CPT | DT40 TDP1 CPT
CCCC(=O)Nc1ccc2c(c1)nc(CN1CCN(C(=O)OCC)CC1)n2CC | . | . | . | . | 2.3µM | 3.7µM
Cc1cccc(N2CCN(C(=O)c3ccc(Cl)c(S(=O)(=O)NCc4ccco4)c3)CC2)c1C | . | . | . | . | ? | ?
CC1(c2ccc3ccccc3c2)NC(=O)N(CC(=O)N2CCN(c3ccccc3O)CC2)C1=O (centres undefined) | . | . | . | . | 13µM | ?
CCOc1ccc(CNC(=O)C2Cc3cc(S(=O)(=O)N4CCCCCC4)ccc3N2C(C)=O)cc1 (centres undefined) | . | / | / | . | ? | ?
CCn1c(SCC(=O)Nc2ccc(OC)cc2)nc2c(c1=O)SCC2 | . | . | . | . | ? | .
COc1cc(C(=O)NCC(=O)N/N=C/c2c(C)[nH]c3ccccc23)cc(OC)c1OC | . | . | . | . | 25.9µM | ?
CC(C)(C)c1ccc(OCCC(=O)Nc2cccc(S(=O)(=O)NC3=NCCCCC3)c2)cc1 | / | . | . | . | 23µM | 23µM
COc1cc(NC(=O)CCc2nc3cccnc3n2Cc2cccs2)cc(OC)c1OC | . | / | / | . | 16µM | 16µM
CCc1noc(C)c1C(=O)NCCc1ccccc1 | / | . | . | . | . | .
O=C(CSCc1ccccc1)N1CCN(c2ccc(F)cc2)CC1 | . | . | ? | . | ? | 13µM
CC(C)CCN1C(=O)c2ccc(C(=O)Nc3ccc(Br)cc3C(=O)O)cc2C1=O | . | . | . | . | . | .
CCCC(C)(C)C(=O)N1CCC1(C)C(=O)Nc1cccc(OC)c1 (centres undefined) | . | . | . | . | ? | ?
CCC(CC)=N/N=C/c1c(O)n(CC)c2cc(C3=NNC(=O)CC3)ccc12 | . | -53 | . | . | 9.2µM | ?
COc1ccc(-n2c(=O)c(-c3ccc(F)cc3)nc3cnc(N4CCOCC4)nc32)cc1 | / | / | / | / | . | .
COCCn1c(SCC(=O)c2ccccc2)nc2c(c1=O)SC(C)C2 (centres undefined) | . | . | . | . | ? | 23.1µM
C=CCn1c2ccccc2c(=O)c2cc(C#Cc3cc(OC)cc(OC)c3)ccc21 | . | . | . | 50 | ? | 16µM
C=CCC[C@@H](Cc1ccc(F)cc1)C(=O)OC[C@@H]1CCCN1C(=O)[C@@H](CC=C)CC(=O)N(CCO)Cc1ccccc1 | . | ? | -73.2 | . | 18.4µM | 16.4µM
CC(C)(C)Nc1nc(N2CCCC2)nc(N2CCCC2)n1 | . | . | . | . | 16µM | ?
Nc1nnc(SCC(=O)Nc2ccccc2C(F)(F)F)s1 | . | / | / | . | . | .
O=C(O)c1ccccc1NC(=S)NC(=O)c1sc2ccccc2c1Cl | . | . | . | . | 16µM | ?
C[C@@H]1NC(=O)[C@@H](N)CNC(=O)[C@H](C2CCNC(N)=N2)NC(=O)/C(=C/NC(N)=O)NC(=O)[C@H](CNC(=O)C[C@@H](N)CCCN)NC1=O (some centres undefined) | / | / | / | . | . | .
C/C(CC1CC(C)OC1=O)=N\NC(N)=S (centres undefined) | . | . | . | . | . | .
S=C(N/N=C/c1ccccc1Cl)Nc1ccccc1 | . | -64 | . | . | ? | 16µM
CCOC(=O)C1CCCN(C(=O)/C(=C/c2ccco2)NC(=O)c2ccccc2)C1 (centres undefined) | / | . | . | . | . | .
CN(CCNC(=O)C1CCCN(c2ncnc3c2nc2n3CCCCC2)C1)Cc1ccccc1 (centres undefined) | . | . | . | . | ? | ?
SMILES | ClpP mod | DRD3 antagonist | IL-1B inflam inh | DRD3 agonist | DT40 TDP1 no CPT | DT40 TDP1 CPT
CC1CCCCC1NC(=O)CN1C(=O)NC(C)(c2cccc(Br)c2)C1=O (centres undefined) | . | . | . | . | ? | .
O=C(CCCN1CCC(O)(c2ccc(Br)cc2)CC1)c1ccc(F)cc1 | . | -122 | ? | . | ? | ?
CCc1cccc2c(C(=O)COC(=O)[C@@H]3CC(O)CN3S(=O)(=O)c3ccccc3[N+](=O)[O-])c[nH]c12 (some centres undefined) | / | . | -76 | . | 21µM | 23µM
COc1ccccc1/C=N/NC(=O)c1cccc(OC(F)(F)C(F)F)c1 | . | ? | . | . | ? | .
O=[N+]([O-])c1ccc(C=NNC(=S)NN=Cc2ccc([N+](=O)[O-])cc2)cc1 | / | . | . | . | . | ?
c1ccc2c(c1)C1=NCCN1c1ccccc1-2 | . | . | -105 | . | 2.3µM | 2.9µM
Cn1nnnc1SCC(=O)Nc1ccccc1C(N)=O | . | . | . | . | . | .
COc1cc(SC)ccc1C(=O)OCC(=O)NCCC1=CCCCC1 | . | . | . | . | . | .
CCCCn1c(N)c(N(CC(C)C)C(=O)c2ccc3c(c2)NC(=O)C(C)S3)c(=O)[nH]c1=O (centres undefined) | . | . | . | . | . | .
O=C(NCc1csc(-c2cccs2)n1)Nc1ccc(C(F)(F)F)cc1 | / | . | / | . | ? | .
COc1ccc(-c2cc3nc(-c4ccccc4)cc(N4CCN(C(=O)c5ccccc5)CC4)n3n2)cc1 | . | . | . | . | 4.1µM | 15µM
CC12CCC(C/C1=N\N=C1\NC(=O)/C(=C\c3ccc(Cl)cc3)S1)C2(C)C (centres undefined) | . | . | -57 | . | ? | ?
COc1ccc(-c2nc3cc(C(C)C)ccc3o2)cc1NC(=O)c1ccccc1[N+](=O)[O-] | . | / | / | . | 10µM | 8.2µM
COc1cc(N=c2ssnc2Cl)c(OC)cc1Cl | . | ? | -88 | . | 2.6µM | 2.6µM
CCCCc1nn2c(=O)cc(COC(=O)c3cccc(Cl)c3)nc2s1 | . | / | / | . | . | ?
Cc1cc(C)c(NC(=O)CSc2nc(=O)[nH]c3c2CCCC3)c(C)c1 | . | / | / | . | 23.1µM | ?
COCCN(C(=O)c1snc(C(N)=O)c1N)C(C(=O)NC1CCCCC1)c1ccc(N(C)C)cc1 (centres undefined) | . | . | . | . | 14.6µM | .
CC(=O)c1cccc(NC(=O)C2CCN(c3ncnc4c3nc3n4CCCCC3)CC2)c1 | . | / | / | . | ? | ?
CC1CCN(C(=O)c2ccc(NS(=O)(=O)c3ccccc3)cc2)CC1 | . | . | . | . | . | .
COc1ccc(CCN(C)C(=O)c2cc(-c3ccccc3)nc3ccc(C)cc23)cc1OC | . | . | . | . | ? | ?
Cc1ccc(C)c(N2CCN(Cc3csc(C)c3C)CC2)c1 | . | / | / | . | 15µM | ?
CCC1CCCCN1C(=O)c1ccc2c(c1)N(Cc1cccc(Cl)c1)C(=O)c1ccccc1S2(=O)=O (centres undefined) | . | / | / | . | 16µM | 18µM
